Pf Dd2 inh: Plasmodium falciparum Dd2 growth inhibition; P. falciparum Dd2 growth, SYBR Green, 72 h; Potency, µM (series often up to 28.9 µM), for the others: at the highest dose activity, negative = inhibition, usual class: inhibitors; actives 4.3% (n = 120,000); AID 1347417; active = well fitted inhibition curve with a large enough effect;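 also: plate controls were DMSO vehicle for no effect and reference drug for full effect; nearly all actives have a fitted effect of over 65% in size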
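Readout: SYBR Green fluorescence, 485 nm excitation, 535 nm emission, after ~16 h lysis at 37C. Before that, Dd2-infected red cells (2.5% hematocrit) grew 72 h with compound, 29 uM top final concentration.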
* marks the source's active call; other numbers are inactive results; i = inactive; [ ] = dose if it differs, or a comment. This excerpt belongs to a sample that is enriched for hits. Potency is read from the fitted curve at half-maximal effect.

SMILES | Pf Dd2 inh
COc1cccc(CN2CCCC(C(=O)NCc3ccncc3)CCNC(=O)CC2)c1 (stereo not drawn) | -5.0%
Cc1ccccc1NC(=O)N1CCOCC1CC(=O)NCc1cccnc1 (stereo not drawn) | 1.6%
CCc1ccccc1OCC(=O)c1ccc2c(c1)N(CCCC(=O)N1CCOCC1)C(=O)CO2 | i
CCC1CN(C(=O)c2ccc3ccccc3n2)CCC(=O)N1Cc1ccccc1 (stereo not drawn) | -25.9%
CC1=C[C@@H](CNCc2ccc(Cl)cc2)[C@H](C(C)C)C[C@H]1Cc1nnc(-c2cncn2C)o1 | 3.98µM*
COc1ccc2cc(C(=O)NC3CCN(C(=O)N4CC5CC(C4)[C@H]4CCCC(=O)N4C5)CC3)[nH]c2c1 (stereo partly drawn) | i
CCCN1C(=O)CCc2cc(NC(=O)c3ccc4c(c3)OCO4)ccc21 | -29.6%
O=C(Cc1ccsc1)N1CCC(n2cc(-c3nc(-c4ccccc4)no3)nn2)C1 (stereo not drawn) | -1.2%
O=C(NCc1ccco1)c1ccc2c(c1)N(Cc1ccccc1)C(=O)c1ccccc1S2(=O)=O | -12.6%
Cc1nc(C)c(C(=O)N2CC[C@H](CO)[C@H](NC(=O)C3CC3)C2)s1 | 26.5%
O=C1NCN(Cc2ccc(Cl)cc2)C12CCN(Cc1ccsc1)CC2 | 8.91µM*
COCc1cc(=O)n(CC(=O)Nc2ccccc2)c(N2CCOCC2)n1 | i
O=C(Nc1ccc(-c2cccc(F)c2)cc1)C1CCCN(C(=O)c2ccncc2)C1 (stereo not drawn) | 7.08µM*
COc1nc2c(cc1CNC(=O)C1(C)CC1)C(=O)N(CCc1ccccn1)C2 | -11.2%
O=C(NCCn1cccn1)C1CCC(=O)N(C2CCCCCC2)C1 (stereo not drawn) | -5.9%
Cc1cccc(C(=O)N2CCC3(CC2)CC(OCC2CC2)CCO3)c1 (stereo not drawn) | 11.9%
COCCOC1CN(C2CCN(C(=O)c3ccc(C)nc3)CC2)C12CCCCC2 (stereo not drawn) | i
N#Cc1cccc(-c2ccnc(N[C@H]3CO[C@H]4[C@@H]3OC[C@H]4OC(=O)Nc3cccc4ccccc34)n2)c1 | 11.2µM*
Cc1ccc(-n2nc(C)c3c(C(=O)Nc4ccccc4C(F)(F)F)cc(C)nc32)cc1 | -13.3%
Cc1nc2c(c(=O)[nH]1)CCN(C(=O)C1(C)CCc3c(C)c(O)c(C)c(C)c3O1)C2 (stereo not drawn) | -20.1%
CN1C(=O)C2(CCN(C(=O)c3ccc(Cl)cc3)C2)c2ccccc21 (stereo not drawn) | -21.2%
CN1[C@@H](CCC(=O)NCc2cccs2)CNC(=O)[C@@H]2[C@H]1CCN2Cc1ccc(O)cc1 | -2.9%[44.1 µM]
O=C(N[C@@H]1CN(C(=O)Nc2cccc(C(F)(F)F)c2)CCC[C@H]1O)c1ccc(OCc2ccccc2)cc1 | 7.08µM*
Cc1ccc(-n2ncc(C(=O)N3CCN(c4ccccn4)CC3)c2C2CCN(C(=O)OC(C)(C)C)CC2)cc1C | 35.6%
Cc1cc2c(n1-c1ccc(C(=O)NCCc3ccccc3)cc1)CCC(C)C2 (stereo not drawn) | -20.9%
SMILES | Pf Dd2 inh
CC(C)(C)OC(=O)N1CCC(c2c(C(=O)N3CCOCC3)cnn2-c2cccc(F)c2)CC1 | 12.0%
NC(=O)CO[C@@H]1CO[C@H]2[C@@H]1OC[C@@H]2NC(=O)c1ccc(C(F)(F)F)cc1 | 10.5%[44.1 µM]
Cc1cc(C)cc(NC(=O)c2cnn(-c3ccc(C)c(C)c3)c2C2CCNCC2)c1 | 3.98µM*
CCc1ccc(Cn2c(CNS(=O)(=O)c3ccc(C)c(C)c3)nc3cccnc32)cc1 | -15.2%
O=C1CCCCC(C(=O)NCCc2ccncc2)N1 (stereo not drawn) | 9.6%
Cc1cccc(NC(=O)c2c(NC(=O)c3ccccc3)sc3c2CCCC3)c1 | 35.7%
CCCc1ccc(CN2CCC(c3nnc(Cn4ccnc4)n3C3CC3)CC2)o1 | 1.3%
CCn1nc(C)cc1C(=O)NCc1cccnc1Oc1ccccc1C | -14.1%
CCN(C1CCOCC1)C1CN(C(=O)C2CCOC2)C1 (stereo not drawn) | 6.0%
CC(C)c1noc(-c2cn(C3CCN(C(=O)c4ccoc4)CC3)nn2)n1 | -6.5%
CCOc1cc(=O)n2c(c1C(=O)N1CCN(C3CCCCC3)CC1)CCCCC2 | -7.4%
O=C(COc1ccc(Cl)cc1)N1CCN(c2ccccc2)C(=O)C1 | -18.7%
O=C(CN1CC2CC(C1)[C@H]1CCCC(=O)N1C2)NCc1ccc(Cl)cc1 (stereo partly drawn) | -15.5%
COC(=O)[C@@H]1Cc2c([nH]c3ccccc23)[C@H]2C[C@@H](N3CCOCC3)C[C@@H](c3ccc(F)cc3)N21 | -13.9%
CCOc1ccc(-n2c(SCC(=O)Nc3cc(C)on3)nc3c([nH]c4ccccc43)c2=O)cc1 | i
OC[C@H]1CCN(Cc2cn(-c3ccccc3)nc2-c2ccncc2)C[C@@H]1O | -29.6%
COc1cc(CNC2CCCCCCC2)ccc1OCC(O)CN1CCSCC1 (stereo not drawn) | 8.91µM*
Cc1ccc(CCNC(=O)c2cc(Nc3ccc(C)c(C)c3)nc3ccccc23)cc1 | -2.3%
CN(Cc1ccccc1)C(=O)C1CC(=O)N(c2n[nH]c3cc(Br)ccc23)C1 (stereo not drawn) | -26.6%
CC(C)(C)c1ccc(C(=O)N2CCCC(c3nc4c(nnn4Cc4cccc(F)c4)c(=O)[nH]3)C2)cc1 (stereo not drawn) | 1.58µM*
CCN(C(=O)CSc1nc(-c2ccc(C(C)C)cc2)no1)c1cccc(C)c1 | 0.891µM*
COc1ccc(CC(=O)N2CC[C@@H](CC(=O)O)[C@@H](CCN3C[C@@H]4C[C@H](C3)c3cccc(=O)n3C4)C2)cc1 | -17.6%
Cn1c(Cn2ccnc2)nnc1C1CCCN(C(=O)Nc2ccccc2F)C1 (stereo not drawn) | -9.0%
COc1ccc(F)c(CN2CCC(CCC(=O)N3CCN(c4ccccc4)CC3)CC2)c1 | -29.8%
CCOc1ccc(CC(=O)N2CCC[C@H]2c2nc(-c3ccccc3)no2)cc1OCC | -31.6%
SMILES | Pf Dd2 inh
CC1CCN(C(=O)c2ccc3c(c2)C(O)CCCCCN3C)CC1 (stereo not drawn) | i
O=C(O)CCC(=O)N1CCCC2(Cc3ccccc3N(C(=O)c3ccc(Cl)cc3)C2)C1 (stereo not drawn) | i
Cc1ccc(-c2nc(C(=O)NC(C)c3ccccc3)no2)cc1 (stereo not drawn) | i
COc1cc(CNC2CCCCC2)ccc1OCC(O)CN1CCSCC1 (stereo not drawn) | -13.7%
COc1cccc(CCC2CCCN(C3CCN(Cc4cccnc4)CC3)C2)c1 (stereo not drawn) | 8.91µM*
CCCOC1CCCN(C(=O)c2ccc3nc(-c4ccc(F)cc4)cn3c2)C1 (stereo not drawn) | -17.9%
O=C(CCc1nnn2c1CN(C(=O)Nc1cccc(F)c1)CC2)NC1CC1 | i
CC1=C(C(=O)Nc2ccc(Cl)cc2)C(c2ccccc2F)n2nc(SCc3cccc(Cl)c3)nc2N1 (stereo not drawn) | 36.4%
O=C1NCCCCCCN(Cc2ccncc2)[C@@H]2CN(C3CCC3)CC[C@H]12 | 13.3%
COc1cc(/C=C(\C#N)c2nc3ccc(C)cc3[nH]2)ccc1OCc1ccc(C)cc1 | 2.82µM*
CCc1nc2c(=O)n(CC(=O)N3CCN(c4cc(C)ccc4C)CC3)nc(C)c2s1 | i
COc1ccc(C2C(C(=O)Nc3ccc(C)cc3C)=C(C)Nc3nc(SC)nn32)cc1OC (stereo not drawn) | 15.4%
O=C(NCC1CN(Cc2ccncc2Cl)CC12CN(c1ccccc1)C2)c1ccccc1 (stereo not drawn) | -2.9%
CCn1cc(CN2CCCC23CCN(c2cc(C)nc4ccccc24)CC3)c(C)n1 | 2µM*
COC(=O)c1ccc(Cn2nnc3c(=O)[nH]c(C4CCCN(S(=O)(=O)c5ccccc5Cl)C4)nc32)cc1 (stereo not drawn) | 7.94µM*
